Rows were chosen to be rich in hits. Some 4.1% of all compounds tested hit in one or more screens of this group.
DAX1 inh-1: DAX1 (NR0B1) inhibition, primary screen; 370,000 compounds, 1.1% hits; HEK293T StAR-luciferase reporter, SF-1/DAX-1 repression relief; inhibition, % at 6.8 µM;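 active = inhibition above the mean over all tested compounds plus 3 SD, cut at about 3.6% in these data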;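 also: 0% = DAX-1 cells with DMSO and 100% = cells lacking DAX-1 with DMSO; higher inhibition means more luminescence from relief of DAX-1 repression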
hcDAF-12 act: activators of H. contortus DAF-12 nuclear receptor; HEK293 hcDAF-12 lit1-tk-luc reporter, luminescence; 0% DMSO, 100% Δ7-dafachronic acid; activation, % at 6.8 µM; 370,000 compounds, 1.4% hits; AID 652067;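 active = activation above the mean of all tested compounds plus 3 SD, cut at about 5.5% in these data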;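 also: 100% = response to 3 µM Δ7-dafachronic acid high control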
hgDAF12 agonist: hgDAF-12 agonism, primary luciferase screen. HEK293 GAL4-hgDAF12 UAS-luciferase reporter, agonist luminescence; normalized to butyrate control. activation, % at 6.8 µM. 370,000 compounds, 1.8% hits;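 active = activation above a cutoff set at the mean of all screened compounds plus 3 SD, cut at about 10% in these data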;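 also: 0% = DMSO wells and 100% = sodium butyrate wells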
ssDAF-12 act: S. stercoralis DAF-12 activation, primary screen; HEK293 ssDAF-12/GRIP1 lit1-tk-luc reporter, luminescence; % of 3 µM dafachronic acid response; 370,000 compounds, 1% hits; activation, % at 6.8 µM; AID 652126;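 active = activation above the mean over all tested compounds plus 3 SD, cut at about 0.9% in these data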;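 also: 0% = DMSO-only wells and 100% = 3 µM delta7-dafachronic acid wells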
DAX1 inh-2: NR0B1 (DAX1) inhibition | P51843 | HEK293 Gal4-DAX1 luciferase reporter, luminescence | inhibition, % at 6.75 µM | 340,000 compounds, 0.99% hits | AID 504766;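 active = inhibition above the mean over all tested compounds plus 3 SD, cut at about 4.2% in these data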;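 also: 0% = DAX1-transfected cells with DMSO and 100% = empty-vector control cells with DMSO; inhibition shows as a rise in luminescence from relieved DAX1 repression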
Target sequence (P51843 207-470 limits assumed): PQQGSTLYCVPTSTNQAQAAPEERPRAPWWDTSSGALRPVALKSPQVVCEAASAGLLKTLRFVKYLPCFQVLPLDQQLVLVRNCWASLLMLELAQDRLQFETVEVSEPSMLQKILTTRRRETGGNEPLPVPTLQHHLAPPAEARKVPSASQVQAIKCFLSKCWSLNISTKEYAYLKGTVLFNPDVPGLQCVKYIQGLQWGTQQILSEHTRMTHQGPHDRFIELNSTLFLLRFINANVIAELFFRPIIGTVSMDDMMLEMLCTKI
Starred values were filed as active, the others as inactive; . = no result given; ! = not active in a repeat.

SMILES	DAX1 inh-1	hcDAF-12 act	hgDAF12 agonist	ssDAF-12 act	DAX1 inh-2
COc1cccc2oc3ccc(C#Cc4ccccn4)cc3c(=O)c12	3.0	3.3	11.0*	-0.2	2.5
CCN(c1ccc(NC(=O)COC(=O)C2CCN(c3ccc(C(F)(F)F)cn3)CC2)cc1)C(C)C	3.2	-0.2	-0.2	-1.5	0.1
O=C(Nc1ccccc1)/C(=C\c1ccc(F)cc1)NC(=O)c1ccco1	-0.2	-0.3	0.8	-1.6	-0.7
Cc1ccccc1N(CC(=O)NC1CCCCC1)C(=O)CCCC(=O)Nc1ccccn1	-0.2	-3.3	-1.3	-1.0	5.0*
CCOc1ccccc1NC(=O)C1CCN(C(=O)Cc2ccccc2)CC1	-0.2	-1.6	1.3	-1.8	0.6
CC1(C(=O)NS(=O)(=O)c2ccc(F)cc2F)CCN1C(=O)CC1CCCCC1 (stereo unspecified)	-0.7	-0.8	-0.6	-0.5	.
Cc1ccc(S(=O)(=O)N[C@@H](CC(C)C)C(=O)N2CCC(C(=O)N[C@@H](Cc3ccccc3)C(=O)O)CC2)cc1	0.0	-0.4	0.5	-1.4	6.9*
C/C(CC(=O)NCc1ccc(F)cc1)=N\NC(N)=S	0.0	-0.6	0.4	-0.8	4.8*
Cc1nc(-c2noc(-c3ccccc3Cl)n2)c(C(F)(F)F)o1	0.1	1.2	6.8	-0.3	2.5
COc1ccc(-c2csc(NC(=O)CSCc3c(C)noc3C)n2)c(OC)c1	-0.5	-3.1	-1.4	-1.8	-1.6
C(=C\c1nccc2c1[nH]c1ccccc12)/c1ccccc1	0.8	4.6	6.6	-0.8	1.6
O=Nc1ccc(NO)c2ccccc12	-3.2	3.4	-1.4	1.2*	-1.3
CC(Cc1cccs1)NC(=O)Nc1ccc([N+](=O)[O-])cc1 (stereo unspecified)	0.1	1.9	13.1*	0.6	0.4
Cc1ccc(C(=O)COC(=O)c2ccco2)cc1C	-1.3	0.4	2.5	1.0*	0.9
Cc1ccc(S(=O)(=O)N(C)CC(=O)Nc2nc3ccccc3s2)cc1	-0.9	3.1	0.5	-0.6	-0.6
COC(=O)C1=C(C)N(Cc2cccc(C(F)(F)F)c2)C(=NCc2ccccc2C(F)(F)F)NC1c1cccc(F)c1 (stereo unspecified)	-0.6	-0.8	3.3	-1.3	.
Nc1nc2ccccc2n1C(=O)c1ccccc1	3.2	5.6*	12.3*	-0.1	-0.6
C/C(C=Nn1c(-c2ccc(F)cc2)n[nH]c1=S)=C/c1ccco1	0.4	1.0	-2.9	-0.1	.
C[C@@H]1CN([C@H](C)CO)C(=O)c2c(c3ccccc3n2C)-c2ccccc2CO[C@H]1CN(C)C(=O)c1cc(Cl)cc(Cl)c1	0.0	0.5	-1.6	-0.1	4.3*
Cc1ccc(NC(=O)c2cnccn2)cc1C	1.8	3.1	11.4*	-0.4	4.6*
C=CCn1c(SCC(=O)Nc2ccccc2OC)nc2c([nH]c3ccccc32)c1=O	-0.7	5.9*	3.9	0.3	0.3
Cc1nc(NC(=O)c2cnccn2)ccc1Br	0.5	2.7	10.6*	0.2	4.2*
Cc1cc2nc(-c3ccc(F)cc3)c(Cc3ccccc3)n2c(C)c1Br	-0.8	5.1	0.6	0.1	.
O=C(CCc1nnc(CCCc2ccccc2)o1)N1CCCCCC1	1.4	2.4	5.8	-0.8	5.0*
Cc1cccc(C)c1NC(=O)c1cnccn1	0.3	-2.0	-1.1	1.0*	0.5
SMILES	DAX1 inh-1	hcDAF-12 act	hgDAF12 agonist	ssDAF-12 act	DAX1 inh-2
CCOc1cccc(C(=O)Nc2ccc3[nH]ncc3c2)c1	2.9	4.7	12.9*	-0.5	0.8
COc1ccc(CN2CN3Cc4ccc(C)cc4C3CS2(=O)=O)cc1 (stereo unspecified)	0.2	0.1	-0.2	-1.2	.
O=C(OCc1csc(-c2ccccc2)n1)c1cccs1	1.2	1.7	3.6	-0.8	1.4
CCOC(=O)c1cc(C)sc1/N=C/C1C(=O)CC(C)(C)CC1=O	0.4	-1.5	3.1	-1.3	-0.3
CSc1ccc(/C=N/NC(=O)c2ccc(O)cc2)cc1	1.6	2.6	11.8*	-0.9	1.6
Cc1ccc2nc(-c3ccc(Cl)cc3)c(Cc3cccc(F)c3)n2c1	3.0	-0.1	8.3	0.2	.
O=C(CSc1ccccc1)Nc1ccc(N2CCOCC2)c(F)c1	4.4*	1.2	4.7	-0.4	1.8
O=C1c2ccccc2-c2nc3ccccc3n21	0.0	0.1	0.8	-0.1	3.1
O=C(COc1ccc(NC(=O)c2cccs2)cc1)c1ccc(F)cc1	-1.5	-2.8	-0.7	-1.2	0.0
CCOP(=O)(OCC)C(NC(=O)Nc1ccc(Cl)cc1)C(=O)N(CC)CC (stereo unspecified)	0.2	0.1	2.6	1.5*	1.4
Cc1onc(-c2c(Cl)cccc2Cl)c1NC(=O)NN(C)C	0.5	-0.3	2.7	-1.5	3.5
CC(C)C[C@H](N)C(=O)N1CCC(C(=O)N[C@H](C(=O)NC(C)c2ccccc2)C(C)C)CC1 (stereo partly specified)	0.9	-0.2	0.4	-0.6	5.5*
CCN(CC)c1ccc(C=NCCc2ccc(S(N)(=O)=O)cc2)cc1	-1.2	4.0	-2.1	1.0*	-0.4
C#CCOCC1CN(c2ccccc2)C(=O)O1 (stereo unspecified)	-0.9	-0.5	-1.5	-1.4	4.2*
CN=CC1=C(O)c2ccccc2C1=O	0.2	2.0	-0.7	-0.3	0.2
O=[N+]([O-])c1cccc(-c2cc(-c3cc(Br)ccc3O)[nH]n2)c1	-1.0	-2.0	-0.9	-1.0	-1.3
CN=C(Nc1ccc(C(=O)OC)s1)c1ccc(Cl)cc1	0.4	-1.6	4.3	-1.6	1.1
CC(=O)c1ccccn1	0.5	-1.9	0.4	-1.3	6.0*
COc1ccc(-c2nnc(SCC(=O)N3CCN(c4ccccc4)CC3)o2)cc1OC	-0.4	-0.2	1.1	-1.4	6.2*
COc1ccccc1C(=O)CSc1ccccn1	1.4	0.4	7.3	-0.3	3.3
O=C(O)C1CCC(Cn2c(SCc3cc(=O)n4ccccc4n3)nc3ccsc3c2=O)CC1 (stereo unspecified)	0.4	-1.7	0.3	-2.1	5.0*
CCc1ccccc1NC(=O)CN1C(=O)c2ccccc2S1(=O)=O	0.0	1.9	-0.5	-0.8	4.5*
O=[N+]([O-])c1ccc(S(=O)(=O)Nc2nc(-c3ccccc3)cs2)cc1	0.1	-0.6	-2.0	-0.5	0.1
O=C(NCCc1c[nH]c2ccccc12)C(=O)NCC1OCCCN1S(=O)(=O)c1cccs1 (stereo unspecified)	-0.5	0.2	-0.9	2.2*	0.3
c1csc(-c2ccn[nH]2)c1	1.0	-0.4	1.6	-0.8	-0.7
O=C(O)c1ccc(/C=N\Nc2ccccn2)cc1	1.1	6.5*	8.5	-0.1	2.7
COC(=O)c1cc2c(c3c4cc(F)ccc4n(S(=O)(=O)c4cccc(C)c4)c13)C(=O)N(Cc1ccccc1OC)C2	-0.5	-0.5	0.7	-0.3	.
O=C(NCCCN1CCCC1=O)c1cc2nc(-c3ccco3)cc(C(F)(F)F)n2n1	-0.4	1.2	-2.6	1.0*	-0.5

Bioassay records (PubChem BioAssay)
